According to PubChem BioAssay (NCI):
This is part of a sample that, as a whole, favours compounds with a hit. Of some 79,000 tested, about 15% had one in any assay. Active and inactive are the calls of the source. No stated cut-off is given here; in the data, active means growth inhibition above about 70%; inactive means the rest.

Test: NCI Yeast Anticancer Drug Screen. Data for the rad50 strain (AID 155);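 further: 0% = growth of vehicle-only cultures of the same strain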
Details: S. cerevisiae rad50 strain growth inhibition; at 50.0 µM; stronger effect = higher value
Outline: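 Relative growth inhibition (compound vs vehicle) was measured in yeast with a defined repair-gene alteration.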

Row | Structure (SMILES) | growth inhibition
1 | CNC(=O)c1ccccc1C(O)c1ccc(C)cc1 (stereo not given) | 7.65% (inactive)
2 | CCN(CCC#N)c1cccc(C)c1 | -12.2% (inactive)
3 | C=CCN(CC=C)C(=O)C(=C)C | 3.3% (inactive)
4 | CC(=O)Nc1cc(-c2ccccc2)cc(-c2ccccc2)c1 | 11.6% (inactive)
5 | Nc1cc(=O)[nH]c(=S)n1-c1ccccc1 | -7% (inactive)
6 | CCCCN(CCCC)/C(=C/C(=O)OC)C(=O)OC | 20.1% (inactive)
7 | Oc1ccc2c(c1)-c1ccccc1C2 | 38.8% (inactive)
8 | Cc1ccccc1N=Nc1c(-c2ccccc2)nn(C(N)=S)c1-c1ccccc1 | 36.2% (inactive)
9 | COc1ccc(CC(NC(=O)OCc2ccccc2)C(=O)O)cc1 (stereo not given) | 1.15% (inactive)
10 | Nc1cccc(CC(=O)c2ccccc2)n1 | -4.3% (inactive)
11 | CN(C)CC(C)(C)C(=O)c1ccc(F)cc1 | 5.35% (inactive)
12 | CCCC1OCC(O)C(C(O)C(=O)CN(Cc2ccccc2)Cc2ccccc2)O1 (stereo not given) | 0.1% (inactive)
13 | O=C1C2C3C=CC(C2C(=O)N1COP(=O)(O)O)C1C2C(=O)N(COP(=O)(O)O)C(=O)C2C31 (stereo not given) | 2.1% (inactive)
14 | Cc1nc[nH]c(=O)c1N | 0.55% (inactive)
15 | Cc1ccc(N2N=S=CC2=O)cc1 | 40.7% (inactive)
16 | CC(C)(CCCCC(C)(C)C1NC(=O)N1)C1NC(=O)N1 | -42.6% (inactive)
17 | CCCCCCC(=O)OC(C)CC(C)C (stereo not given) | 6.25% (inactive)
18 | NNC(=O)CC(=O)Nc1ccccc1F | -7.9% (inactive)
19 | Cn1c(=O)c2[nH]c(CCCCCc3nc4c([nH]3)c(=O)n(C)c(=O)n4C)nc2n(C)c1=O | -9% (inactive)
20 | CCCCCOc1ccc2ccccc2c1 | -23.5% (inactive)

Row | Structure (SMILES) | growth inhibition
21 | CC(O)(CNS(=O)(=O)c1ccccc1)c1ccccc1 (stereo not given) | 14.2% (inactive)
22 | O=C(/C=C/c1ccc(OCCSCCCCCCCCCCSCCOc2ccc(/C=C/C(=O)c3ccc(Cl)cc3)cc2)cc1)c1ccc(Cl)cc1 | -26.9% (inactive)
23 | CS(=O)(=O)CC(O)(c1ccccc1)c1ccccc1 | -21.4% (inactive)
24 | CC1=CC(O)C(Br)C(C)(C)C12CCC(C)(Cl)C(Br)C2 (stereo not given) | 90.1% (active)
25 | NCCCC(N)C(=O)O (stereo not given) | -16.9% (inactive)
26 | CCOC(=O)Nc1nc2c(s1)c([N+](=O)[O-])cn2C | 11.6% (inactive)
27 | COCCNC1CCC2(SCCS2)c2[nH]c3ccccc3c21 (stereo not given) | -10.3% (inactive)
28 | Nc1nc(Sc2ccccn2)ccc1[N+](=O)[O-] | 0.25% (inactive)
29 | CC(=O)Nc1ccc(N=C2c3ccccc3-c3ccc([N+](=O)[O-])cc32)cc1 | -6.1% (inactive)
30 | O=C(NNC(=O)c1ccc(Cl)c(Cl)c1)c1ccc(Cl)c(Cl)c1 | -37.9% (inactive)
31 | O=S(=O)(NCCNS(=O)(=O)c1ccccc1)c1ccccc1 | -10.4% (inactive)
32 | O=C(Nc1ccc(Cl)c(Cl)c1)c1ccc(Cl)cc1 | 2% (inactive)
33 | Nc1nc2ccccc2[nH]1 | 2.2% (inactive)
34 | CC1C(c2ccccc2)OC(c2ccccc2)N1C (stereo not given) | 3.25% (inactive)
35 | CCCOc1ccc(OCC(=O)c2ccccc2)cc1 | -23.9% (inactive)
36 | COc1cc(/C=C\C(=O)c2cccc([N+](=O)[O-])c2)cc(OC)c1OC | 20.4% (inactive)
37 | O=C([O][Sb]([O]C(=O)C(Br)Br)([c]1ccccc1)([c]1ccccc1)[c]1ccccc1)C(Br)Br | 15.7% (inactive)
38 | C[N+]1(CCC[N+]2(C)CCC3(CCCCC3)CC2)CCOCC1 | 18.6% (inactive)
39 | CCCCCCCCCCCCCCCCCN(C)C(=O)OCC | 23.1% (inactive)
40 | O=c1oc2ccccc2c2c1Sc1ccccc1N2 | -0.95% (inactive)
